Calls of active or inactive are those of the source. Unless noted, how the calls were made is not given here.

Test [1] deals with XIP peptide (Xip251-270) binding. The test is described as follows: small-molecule binders of XIP peptide, primary screen, biochemical, small-molecule microarray, fluorescence 635/667 nm, 0.1 µg/mL protein (AID 1182). As to conditions: fluorescent protein binding, 635 nm, higher = more signal, called active from +8 up or from −8 down.
For test [2], the system named is XIP peptide (Xip251-270). Briefly: small-molecule binders of XIP peptide, primary screen, biochemical, small-molecule microarray, fluorescence 635/667 nm, 0.5 µg/mL protein (AID 1183). As to conditions: small-molecule microarray binding, fluorescence 635 nm; higher = more signal.
Test [3] can be described thus: Plasmodium falciparum growth inhibition, primary screen, strain 3D7, DAPI fluorescence, 100 nL (AID 1184).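 Further: parasites grown inside human red blood cells in medium with human serum.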 The settings on record: P. falciparum 3D7 growth, 3 d, higher = more signal.
Test [4] concerns the target Homeobox protein Hox-A13 (Mus musculus) (UniProt Q62424). Briefly: inhibitors of HoxA13-DNA binding, primary screen, biochemical, fluorescence polarization, labeled oligonucleotide (AID 1185). The settings on record: 15 min, higher = more signal, called active from +8 up or from −8 down.
A short description of test [5]: inhibitors of hydroxyurea-induced Chk1 phosphorylation, primary screen, imaging, HeLa, phospho-Chk1 antibody, percent positive cells (AID 1186). As to conditions: hydroxyurea-induced phospho-Chk1 immunofluorescence imaging, higher = more signal.
Test [6] can be described thus: inhibitors of hydroxyurea-induced Chk1 phosphorylation, primary screen, imaging, HeLa, phospho-Chk1 nuclear intensity (AID 1187). As to conditions: hydroxyurea-induced phospho-Chk1 immunofluorescence imaging, higher = more signal.

Sequence of Homeobox protein Hox-A13 (Mus musculus) (Q62424 whole entry, looked up): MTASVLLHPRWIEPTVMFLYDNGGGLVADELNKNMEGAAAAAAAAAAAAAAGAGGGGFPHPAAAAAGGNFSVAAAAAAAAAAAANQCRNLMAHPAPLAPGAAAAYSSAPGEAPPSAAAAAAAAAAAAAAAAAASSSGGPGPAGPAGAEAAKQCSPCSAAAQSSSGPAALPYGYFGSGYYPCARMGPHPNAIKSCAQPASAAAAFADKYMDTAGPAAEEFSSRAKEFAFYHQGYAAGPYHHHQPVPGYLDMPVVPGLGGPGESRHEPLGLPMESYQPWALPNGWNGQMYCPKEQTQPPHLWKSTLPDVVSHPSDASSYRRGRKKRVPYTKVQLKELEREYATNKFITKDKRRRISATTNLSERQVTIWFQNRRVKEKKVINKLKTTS

Turning to `CN(C)CCCCNC(=O)[C@H]1C[C@H]2C(=O)N3CCC[C@H]3C(=O)N2[C@H]1c1cccc(OCCO)c1`, the values for the composite z-score in test [1] and in test [2] were 0.683 (inactive) and 0.629, respectively. In addition, the z-score in test [3] was 0.0172; in test [4], -3.86 (inactive); in test [5], -0.322 (inactive); in test [6], 0.0695 (inactive).
Take `C=CCC(OC(C)=O)[C@@H]1[C@@H](N(Cc2cccc3ccccc23)C(=O)Cc2ccc(OC)cc2)c2cc(OCCCO)ccc2N1C(=O)Cc1ccc2ccccc2c1` (stereo partly drawn): the composite z-score was -0.559 (inactive) in test [1] and 0.296 in test [2]. Further, the z-score in test [3] was -1.91; in test [4], -2.41 (inactive); in test [5] it was 0.42 (inactive); in test [6], 0.512 (inactive).
For the compound `O=C(NCc1ccccc1)[C@@H]1c2ccccc2C(=O)N(Cc2cc(C(F)(F)F)cc(C(F)(F)F)c2)[C@H]1c1ccc(CO)cc1`, the values for the composite z-score in test [1] and in test [2] were 0.722 (inactive) and 0.221, respectively. The z-score is -1.2 in test [3], -3.95 (inactive) in test [4], -0.0537 (inactive) in test [5] and -0.101 (inactive) in test [6].
For `COC(=O)[C@@]1(Cc2ccc(OC)cc2)[C@H]2c3cc(C(=O)N4CCCC4)n(Cc4ccc(Cl)c(C(F)(F)F)c4)c3C[C@H]2CN1C(=O)c1ccccc1`, the composite z-score is 0.151 (inactive) in test [1] and 0.45 in test [2]. Besides, the z-score in test [3] is -1.37; in test [4], 0.806 (inactive); in test [5], -0.842 (inactive); in test [6], -0.559 (inactive).
As for `O=C1C2C=CC(C(O)c3cccs3)N(Nc3ccc([N+](=O)[O-])cc3)C2C(=O)N1c1ccccc1` (stereo not drawn), the results for the composite z-score in test [1] and in test [2] were 0.396 (inactive) and -0.0032, respectively. Further, the z-score in test [3] was -0.965; in test [4] it was -4.16 (inactive); in test [5] it was -0.479 (inactive); in test [6], -0.779 (inactive).
Consider `CC(C)[Si](C#CCCc1ccccc1)(O[C@H](c1ccccc1)c1cn(Cc2ccccc2)nn1)C(C)C`, for which the composite z-score in test [1] was -0.0657 (inactive); in test [2], 0.574. The z-score in test [3] is -0.374; in test [4], -1.64 (inactive); in test [5], -1.18 (inactive); in test [6], -1.16 (inactive).
With `NC(=O)NCC#Cc1ccc2c(c1)[C@]1(C(=O)N2)[C@H](c2ccc(OCCO)cc2)N2[C@H](c3ccccc3)[C@H](c3ccccc3)OC(=O)[C@H]2[C@@H]1C(=O)O`, the composite z-score in test [1] is 0.348 (inactive); in test [2], -0.0846. The z-score in test [3] was -1.17; in test [4], -5.33 (inactive); in test [5], 0.31 (inactive); in test [6], 0.2 (inactive).
On to `C=CCOC(=O)[C@@H]1[C@H]2C(=O)O[C@H](c3ccccc3)[C@H](c3ccccc3)N2[C@H](c2ccc(OCCOC(=O)[C@H]3C[C@H]4C(=O)NCC(=O)N4[C@H]3c3cccc(OCCO)c3)cc2)[C@@]12C(=O)Nc1ccc(I)cc12`, for which the figures for the composite z-score in test [1] and in test [2] were 0.604 (inactive) and 0.794, respectively. Also, the z-score is -1.9 in test [3], 0.337 (inactive) in test [4], -0.856 (inactive) in test [5] and -1.2 (inactive) in test [6].
